From PubChem BioAssay AID1619 (SRMLSC, 2009)
Among all 220,000 compounds or so, about 830 (0.38%) were called active.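 The calls were made as follows: active = compound inhibiting the enzyme by more than half at any dose during confirmatory dose-response retesting; inconclusive = strong single-dose inhibitors picked by rank but not retested; inactive = the rest.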 Only a sample is shown. Entries with a potency or affinity are not part of this list.

target: Leucine aminopeptidase (Plasmodium falciparum (isolate 3D7)) (UniProt Q8IL11); assay: P. falciparum M17LAP inhibitors, primary screen, biochemical, fluorogenic H-Leu-NHMec substrate, 1536-well (AID 1619); details: recombinant M17LAP, H-Leu-NHMec fluorogenic kinetic assay; at 30 µM; active compounds read high;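 also: plate controls were full reaction with DMSO carrier for no effect and no enzyme background for full effect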
Sequence (Q8IL11 whole entry, looked up): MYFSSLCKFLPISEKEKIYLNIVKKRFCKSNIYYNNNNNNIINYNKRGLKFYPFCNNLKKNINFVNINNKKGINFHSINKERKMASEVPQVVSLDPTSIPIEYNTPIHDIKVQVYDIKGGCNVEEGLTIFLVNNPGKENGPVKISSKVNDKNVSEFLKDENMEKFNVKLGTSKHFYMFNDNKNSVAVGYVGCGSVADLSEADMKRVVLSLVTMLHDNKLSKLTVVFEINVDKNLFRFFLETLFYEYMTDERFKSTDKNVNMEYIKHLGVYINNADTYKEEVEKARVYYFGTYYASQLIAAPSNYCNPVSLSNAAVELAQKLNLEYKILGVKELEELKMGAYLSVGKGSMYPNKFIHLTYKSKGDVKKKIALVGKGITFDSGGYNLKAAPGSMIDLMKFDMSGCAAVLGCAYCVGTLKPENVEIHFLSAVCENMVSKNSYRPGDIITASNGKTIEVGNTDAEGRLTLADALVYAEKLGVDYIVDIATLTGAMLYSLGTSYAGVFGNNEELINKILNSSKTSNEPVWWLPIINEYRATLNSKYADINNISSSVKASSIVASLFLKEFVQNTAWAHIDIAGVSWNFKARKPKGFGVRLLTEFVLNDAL

inhibition, inactive:
Cc1csc2c(SCC(=O)NNS(=O)(=O)c3cccc(C(F)(F)F)c3)ncnc12 -12.4%
CC1(OC(=O)C2CCCC2)C(=O)C=C2C=C(c3ccsc3)N(c3ccccc3)C=C2C1=O (stereo unspecified) -5.77%
O=C(OCCN1C(=O)c2ccccc2C1=O)c1ccco1 15.3%
CCN1CCN(Cc2ccc(NC(=O)Nc3ccccc3)cc2)CC1 50.7%
CCN1CCN(Cc2ccc(NC(=O)Nc3ccccc3OC)cc2)CC1 -5.76%
COc1ccc(NC(=O)Nc2ccc(C(=O)N3CCOCC3)cc2)c(OC)c1 -5.93%
Cc1ccc(NC(=O)Nc2ccc(C(=O)N3CCOCC3)cc2)cc1 41%
CC(=O)Nc1cccc(C(=O)/C=C/c2ccco2)c1 17.6%
O=C(O)c1ccccc1/C=N/N1CCN(C2c3ccccc3-c3ccccc32)CC1 -1.62%
Brc1ccc(C2=Nn3c(nnc3-c3n[nH]c4c3CCC4)SC2)cc1 6.03%
CCn1c(O)c(N=N)c2ccccc21 12.4%
O=C(N/N=C/c1coc2ccccc2c1=O)c1cc(O)cc(O)c1 29.1%
O=C(N/N=C/c1coc2ccccc2c1=O)c1ccccc1 11.9%
Cc1c(C(=O)N2CCCC2)sc(NC(=O)c2cccc(Cl)c2)c1C#N 18.9%
O=C(CSc1ccccc1C(=O)O)NCc1ccco1 16.5%
Cc1ccc(SCC(=O)NCCC2=CCCCC2)cc1 -5.26%
O=C(CSc1ccccc1C(=O)O)NCc1ccccc1 17.3%
O=C(COC(=O)c1cccnc1SCC(=O)NCc1ccccc1)NCc1ccccc1 5.78%
O=C(COC(=O)c1cccnc1Cl)NCCC1=CCCCC1 3.53%
O=C(CSc1ncccn1)NCc1ccc(F)cc1 2.25%
Cc1cccc2cc(C(c3nnnn3Cc3ccccc3)N3CCN(c4ccccc4)CC3)c(=O)[nH]c12 (stereo unspecified) 2.86%
COc1ccc(N2C(=O)CC(SCCc3nc4ccccc4[nH]3)C2=O)cc1 (stereo unspecified) 5.58%
CC1=C(C(=O)NCc2ccccc2)C(c2cccs2)n2ncnc2N1 (stereo unspecified) -3.95%
O=C(NNC(=S)Nc1ccccc1)Nc1ccccc1 9.53%
N#C/C(=C\c1ccc(N2CCOCC2)o1)C(=O)NCCc1ccccc1 10.1%
COCCNC(=O)/C(C#N)=C/c1ccc(C)o1 23.4%
N#C/C(=C/c1ccc(N2CCOCC2)o1)C(=O)Nc1ccccc1 11.7%
N#C/C(=C\c1ccc(N2CCOCC2)o1)C(=O)NC1CCCCC1 48.6%
N#C/C(=C\c1ccc(N2CCOCC2)o1)C(=O)Nc1ccc(O)cc1 43.7%
N#C/C(=C\c1ccc(N2CCOCC2)o1)C(=O)NCC1CCCO1 (stereo unspecified) 51%
CCN1CCN(Cc2ccc(NC(=O)c3cc(NC(=O)C4=NN(c5ccccc5)C(=O)C4)cc(OC)c3)cc2C(F)(F)F)CC1 6.5%
CCn1c(SCC(=O)OCc2ccccc2)nnc1-c1ccco1 4.57%
CCOC(=O)COc1ccccc1/C=C1/NC(=O)NC1=O -4.69%
CCOC(=O)c1c(C)[nH]c(C(=O)OCC(=O)Nc2ccc(OCC)cc2)c1C -8.26%
COc1ccc(C(C)C)cc1S(=O)(=O)n1ccnc1C -18.1%
COC1=Cc2c(ccc3ccc(=O)oc23)OC1(C)C -5.99%
CC(Sc1nc(-c2ccccc2)cc(=O)[nH]1)C(=O)O (stereo unspecified) 22.4%
CCC(Sc1nc(-c2ccccc2)cc(=O)[nH]1)C(=O)O (stereo unspecified) 10%
COc1cccc(CNC(=O)CN2C(=O)CSc3ccc(S(=O)(=O)N4CCCC4)cc32)c1 1.2%
COc1ccc(C(=O)NCC(=O)OCC(=O)Nc2c(C)n(C)n(-c3ccccc3)c2=O)cc1 5.29%
COc1ccc(CNc2nn[nH]n2)cc1OC 26.5%
c1ccc(COc2ccccc2CNc2nn[nH]n2)cc1 6.74%
COc1ccc(/C=N/NC(=S)N[C@H]2CC3CCC2C3)cc1 (stereo partly specified) 3.46%
COc1ccc(C(=O)Nc2nc3cc(OC)c(OC)cc3c(=O)[nH]2)cc1 0.22%
CC1CCC2(CC1)NC(=O)N(CC(=O)N1CCN(S(=O)(=O)c3ccccc3)CC1)C2=O (stereo unspecified) 5.42%
CS(=O)(=O)CCC(C(=O)N1CCOCC1)N1C(=O)c2cc(Cl)c(Cl)cc2C1=O (stereo unspecified) 6.46%
Cc1cccc(Nc2ncnc3ccc(Br)cc23)c1 5.43%
COc1cccc(Nc2ncnc3ccccc23)c1 13.6%
COc1cccc(Nc2ncnc3c2cnn3C)c1 16.4%
Cc1cccc(Nc2ncnc3ccccc23)c1 19.2%
CCN1C(=O)/C(=C\c2nc3ccccc3c(=O)n2-c2ccccc2)c2ccccc21 -3.98%
CCOC(=O)c1cnc2c(C)c(Cl)ccc2c1Nc1ccc(S(=O)(=O)Nc2ncccn2)cc1 -6.24%
CC(=O)NC(O)C(=O)c1ccco1 (stereo unspecified) 3.51%
C=CCn1c(SCC(=O)Nc2c(C)cccc2C)nnc1-c1ccncc1 -1.77%
COc1ccc(C(=O)COC(=O)C2CCC(=O)N2)cc1 (stereo unspecified) -3.64%
Cc1ccc2nc(SCCC(=O)O)cc(C)c2c1 43.9%
Cc1cc(C)nc(Nc2n[nH]c(-c3ccccc3Br)n2)n1 -2.55%
Nc1nc(-c2ccccc2Br)cs1 -3.14%
CC(C)CC(C(=O)O)N1C(=O)[C@@H]2[C@H](C1=O)[C@@H]1C[C@H]2C(Br)C1Br (stereo partly specified) 42.5%
Cc1[nH]n(-c2ncc(-c3ccccc3)s2)c(=O)c1C(c1ccc(Cl)cc1)C(C#N)C#N (stereo unspecified) 21.9%
Cc1[nH]n(-c2ncc(-c3ccccc3)s2)c(=O)c1C(c1ccc(Br)cc1)C(C#N)C#N (stereo unspecified) 6.12%
O=C(COC(=O)Cc1c[nH]c2ccccc12)Nc1ccccc1 0.86%
CC(C)(C)c1ccc(C(=O)C2CCCN(C(=O)C3CCOCC3)C2)cc1 (stereo unspecified) -15.1%
O=C(CN1CCC(n2nnc3cc(C(F)(F)F)ccc32)CC1)N1CCc2ccccc21 10.6%
Cc1ccc(CSCCNC(=O)CN2C(=O)c3ccccc3S2(=O)=O)cc1 46.9%
O=C(CN1C(=O)c2ccccc2S1(=O)=O)Nc1ccccc1C(=O)NCc1ccco1 23.5%
COc1ccc(CCNC(=O)CN2C(=O)c3ccccc3S2(=O)=O)cc1 34.7%
O=C(CN1C(=O)c2ccccc2S1(=O)=O)NCCC1=CCCCC1 43.9%
CC(C)(C)SCCNC(=O)CN1C(=O)c2ccccc2S1(=O)=O 32.2%
Cc1ccc(SCCNC(=O)CN2C(=O)c3ccccc3S2(=O)=O)cc1 54.1%
Cc1ccc(N(C(C)C(=O)O)S(=O)(=O)c2c(C)[nH]c(=O)[nH]c2=O)cc1 (stereo unspecified) 3.87%
c1ccc(Cn2nnc3c(N4CCc5ccccc54)ncnc32)cc1 -4.35%
CCCNC(=O)NS(=O)(=O)c1cnccc1Sc1ccc(Cl)c(Cl)c1 9.08%
Cc1ccc(NC(=O)Cn2cccc2C2=NC(c3ccccc3)CO2)cc1C (stereo unspecified) -6.31%
COC(=O)CSc1nc2cc3c(cc2cc1C)OCO3 -14.1%
Cc1cc(NC(=O)CCN2C(=O)C3C4CCC(C4)C3C2=O)cc(C)c1Br (stereo unspecified) 3.99%
Cc1c(Br)ccc(NC(=O)CCN2C(=O)C3C4CCC(C4)C3C2=O)c1C (stereo unspecified) 15.8%
O=C(NCc1ccccn1)C(=O)N/N=C/c1ccc2c(c1)OCO2 9.75%
Nc1nc2c(s1)CC(c1ccccc1)CC2 (stereo unspecified) 18.1%
COc1ccc(Nc2ncc3c(n2)CC(c2ccc(OC)cc2)CC3=O)cc1 (stereo unspecified) 0.52%
COc1ccc(C2CC(=O)c3sc(NC(C)=O)nc3C2)cc1 (stereo unspecified) -0.56%
Nc1nc2c(s1)C(=O)CCC2 12.6%
CC(C)c1nc(SCC(=O)Nc2ccc3c(c2)OCCO3)n[nH]1 20.1%
Cc1csc(SCC(=O)Nc2ccc3c(c2)OCCO3)n1 -1.69%
Nc1nc(SCC(=O)Nc2ccc3c(c2)OCO3)n[nH]1 4.7%
CCc1c(C)nc(SCC(=O)Nc2ccc(Br)cc2)[nH]c1=O 19.5%
Cc1cc(=O)[nH]c(SCC(=O)Nc2ccc3c(c2)OCCO3)n1 36.2%
CC(C)C(=O)Nc1nnc(SCC(=O)Nc2ccc3c(c2)OCO3)s1 14.7%
O=C(CSc1ncn(-c2ccccc2)n1)Nc1ccc2c(c1)OCCO2 27.7%
CCCC(=O)Nc1nnc(SCC(=O)Nc2ccc3c(c2)OCCO3)s1 -3.46%
CCc1nc(SCC(=O)N2CCN(c3ccccc3)CC2)c2c(=O)n(C)c(=O)n(C)c2n1 3.46%
O=C(Nc1ccc(S(=O)(=O)NCc2ccco2)cc1)C1CCCCC1 2.33%
CC(=O)c1sc(NC(=O)CCOc2ccccc2)nc1C -0.71%
CCN1CCN(C(=O)CN(C)S(=O)(=O)c2ccc(Cl)cc2)CC1 -6.75%
CC(C)CNC(=O)C1CCN(c2ccc(S(=O)(=O)N3CCOCC3)cc2)CC1 -3.46%
CSc1nc(Cc2ccccc2)nc2ccccc12 0.06%
